The source made the active and inactive calls. How the source made its calls: active means hit-call score of the fitted dose curve at least 0.9, where 1 is the maximum; inactive means score below 0.9.
Experiments:
[1] = read-out: Macrophage colony-stimulating factor (MCSF), CSF1 (gene 1435); assay: BSK_hDFCGF_MCSF: BioMAP Diversity Plus: hDFCGF Assay for Macrophage colony-stimulating factor (MCSF) Biomarker Activity (AID 2283060); settings: primary human foreskin fibroblasts; actives raise or lower the signal
Outline: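 M-CSF levels, determined by ELISA, are taken at 24 h after dosing human skin fibroblasts. Responses in either direction are fitted with DMSO serving as the baseline.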

[2] = BSK_hDFCGF_SRB: Viability Assessment in the BioMAP Diversity Plus: hDFCGF Assay (AID 2283061); settings: primary human foreskin fibroblasts;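 further: cells exposed to compound for 24 h before the read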
Outline: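 Cells were dosed with test chemical, cultured 24 h, fixed with 10% TCA, then stained with 0.1% SRB and read at 560 nm. The fibroblasts were human foreskin primary cells, and DMSO served as baseline.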

[3] = read-out: Monokine induced gamma interferon (MIG), CXCL9 (gene 4283); assay: BSK_hDFCGF_MIG: BioMAP Diversity Plus: hDFCGF Assay for Monokine induced gamma interferon (MIG) Biomarker Activity (AID 2283063); settings: primary human foreskin fibroblasts; actives raise or lower the signal
Outline: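 MIG signal, determined by ELISA, reflects 24 h chemical exposure of human skin primary fibroblasts. DMSO serves as negative control and baseline.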

[4] = read-out: Plasminogen activator inhibitor-1 (PAI1), SERPINE1 (gene 5054); assay: BSK_hDFCGF_PAI1: BioMAP Diversity Plus: hDFCGF Assay for Plasminogen activator inhibitor-1 (PAI1) Biomarker Activity (AID 2283066); settings: primary human foreskin fibroblasts; actives raise or lower the signal
Outline: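 Human foreskin fibroblast primary cells, 24 h chemical exposure; PAI-1 measured by ELISA. Bidirectional fitting relative to DMSO; parallel cultures stained with SRB for total protein to flag overt cytotoxicity.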

[5] = read-out: Intercellular Adhesion Molecule 1 (ICAM1), ICAM1 (gene 3383); assay: BSK_KF3CT_ICAM1: BioMAP Diversity Plus: KF3CT Assay for Intercellular Adhesion Molecule 1 (ICAM1) Biomarker Activity (AID 2283067); settings: primary human keratinocytes with fibroblasts; actives raise or lower the signal
Outline: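 Dose the keratinocyte/fibroblast co-culture, wait 24 h, measure ICAM-1 by ELISA, then fit increases or decreases against DMSO. Cytotoxicity is checked in parallel cultures by SRB total-protein staining.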

[6] = read-out: Interferon-gamma inducible Protein 10 (IP10), CXCL10 (gene 3627); assay: BSK_KF3CT_IP10: BioMAP Diversity Plus: KF3CT Assay for Interferon-gamma inducible Protein 10 (IP10) Biomarker Activity (AID 2283068); settings: primary human keratinocytes with fibroblasts; actives raise or lower the signal
Outline: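 In a primary skin co-culture of keratinocytes and fibroblasts, IP-10 is quantified by ELISA at 24 h after dosing. SRB staining of parallel wells monitors overt toxicity. Curves are fitted both directions against DMSO.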

[7] = BSK_KF3CT_SRB: Viability Assessment in the BioMAP Diversity Plus: KF3CT Assay (AID 2283069); settings: primary human keratinocytes with fibroblasts;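 further: fitted for both signal gain and loss against DMSO baseline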
Outline: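 Keratinocytes co-cultured with foreskin fibroblasts (human primary); chemical added, 24 h; fix 10% TCA, stain 0.1% SRB, A560. Bidirectional fit vs DMSO.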

[8] = read-out: Interleukin-1 alpha (IL1a), IL1A (gene 3552); assay: BSK_KF3CT_IL1a: BioMAP Diversity Plus: KF3CT Assay for Interleukin-1 alpha (IL1a) Biomarker Activity (AID 2283070); settings: primary human keratinocytes with fibroblasts; actives raise or lower the signal
Outline: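 Chemicals were dosed onto co-cultured human keratinocytes and foreskin fibroblasts, IL-1a was quantified by ELISA at 24 h, and activity was fitted in both directions relative to DMSO controls.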

[9] = read-out: TIMP metallopeptidase inhibitor 2 (TIMP2), TIMP2 (gene 7077); assay: BSK_KF3CT_TIMP2: BioMAP Diversity Plus: KF3CT Assay for TIMP metallopeptidase inhibitor 2 (TIMP2) Biomarker Activity (AID 2283071); settings: primary human keratinocytes with fibroblasts; actives raise or lower the signal
Outline: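 Co-culture of human primary keratinocytes and foreskin fibroblasts, measured 24 h after chemical dosing. TIMP-2 quantified by ELISA and fitted in both directions relative to DMSO. Cytotoxicity checked in parallel cultures by SRB total-protein staining.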

[10] = read-out: Transforming growth factor beta 1 (TGFb1), TGFB1 (gene 7040); assay: BSK_KF3CT_TGFb1: BioMAP Diversity Plus: KF3CT Assay for Transforming growth factor beta 1 (TGFb1) Biomarker Activity (AID 2283072); settings: primary human keratinocytes with fibroblasts; actives raise or lower the signal
Outline: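 Human keratinocyte/foreskin fibroblast co-culture; TGF-b1 measured by ELISA 24 h after dosing, fitted bidirectionally versus DMSO. Cytotoxicity checked in parallel cultures by total protein (SRB staining, 560 nm).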

[11] = read-out: C-C motif chemokine 2 (Homo sapiens) (UniProt P13500); assay: BSK_KF3CT_MCP1: BioMAP Diversity Plus: KF3CT Assay for Monocyte Chemoattractant Protein 1 (MCP1/CCL2) Biomarker Activity (AID 2283073); settings: primary human keratinocytes with fibroblasts; actives raise or lower the signal
Outline: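 Keratinocytes and foreskin fibroblasts were co-cultured, dosed with chemical, and sampled 24 h later. MCP-1 was quantified by ELISA, and the endpoint was analyzed with bidirectional fitting using DMSO as negative control.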

[12] = read-out: Matrix Metallopeptidase 9 (MMP9), MMP9 (gene 4318); assay: BSK_KF3CT_MMP9: BioMAP Diversity Plus: KF3CT Assay for Matrix Metallopeptidase 9 (MMP9) Biomarker Activity (AID 2283074); settings: primary human keratinocytes with fibroblasts; actives raise or lower the signal;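 on AC50: MMP9 protein level quantified by ELISA in the co-culture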
Outline: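 Human keratinocyte/foreskin fibroblast co-culture; compound added; 24 h; MMP-9 by ELISA; bidirectional fit vs DMSO baseline.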

[13] = read-out: urokinase plasminogen activator (uPA), PLAU (gene 5328); assay: BSK_KF3CT_uPA: BioMAP Diversity Plus: KF3CT Assay for urokinase plasminogen activator (uPA) Biomarker Activity (AID 2283075); settings: primary human keratinocytes with fibroblasts; actives raise or lower the signal
Outline: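 ELISA readout of uPA, analyzed for signal gain or loss relative to DMSO, from a human primary keratinocyte–foreskin fibroblast co-culture measured 24 h after chemical treatment.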

CD40, CD40 (gene 958) = assay: BSK_LPS_CD40: BioMAP Diversity Plus: LPS Assay for CD40 Biomarker Activity (AID 2283076); settings: primary human HUVEC with PBMC; actives raise or lower the signal
Outline: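 CD40 signal, measured by ELISA, is fitted in both directions relative to DMSO vehicle. The system is an LPS-driven human vascular primary co-culture of endothelial cells and PBMC, sampled 24 h after compound addition.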

[14] = read-out: E-selectin (Homo sapiens) (UniProt P16581); assay: BSK_LPS_Eselectin: BioMAP Diversity Plus: LPS Assay for Eselectin Biomarker Activity (AID 2283077); settings: primary human HUVEC with PBMC; actives raise or lower the signal
Outline: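 Signal of E-selectin, detected by ELISA, served as the endpoint; cells were umbilical vein endothelium with PBMC, read 24 h after treatment. DMSO defined baseline, and both increases and decreases were fitted.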

[15] = read-out: Interleukin-8 (IL8), CXCL8 (gene 3576); assay: BSK_LPS_IL8: BioMAP Diversity Plus: LPS Assay for Interleukin-8 (IL8) Biomarker Activity (AID 2283078); settings: primary human HUVEC with PBMC; actives raise or lower the signal
Outline: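 Endothelial cells and PBMC from human donors are co-cultured, treated with chemicals and LPS, then assayed for IL-8 by ELISA after 24 h. Parallel SRB staining (0.1% SRB after 10% TCA fixation, 560 nm) flags cytotoxicity.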

[16] = BSK_LPS_SRB: Viability Assessment in the BioMAP Diversity Plus: LPS Assay (AID 2283079); settings: primary human HUVEC with PBMC;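 further: total protein by sulforhodamine B absorbance as a cytotoxicity measure; measured one day after compound addition; fitted in both directions against DMSO so loss or gain of signal counts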
Outline: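 Overt cytotoxicity was gauged by sulforhodamine B total-protein staining in a primary human vascular endothelial and mononuclear cell co-culture 24 h post-dosing. Activity was fitted in both directions relative to DMSO.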

[17] = read-out: Matrix Metallopeptidase 1 (MMP1), MMP1 (gene 4312); assay: BSK_hDFCGF_MMP1: BioMAP Diversity Plus: hDFCGF Assay for Matrix Metallopeptidase 1 (MMP1) Biomarker Activity (AID 2283064); settings: primary human foreskin fibroblasts; actives raise or lower the signal
Outline: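 hDFCGF primary fibroblasts (human foreskin); chemical added; 24 h; MMP1 by ELISA; bidirectional fit vs DMSO.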

[18] = read-out: Vascular cell adhesion molecule 1 (VCAM1), VCAM1 (gene 7412); assay: BSK_hDFCGF_VCAM1: BioMAP Diversity Plus: hDFCGF Assay for Vascular cell adhesion molecule 1 (VCAM1) Biomarker Activity (AID 2283065); settings: primary human foreskin fibroblasts; actives raise or lower the signal
Outline: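 Cells are dosed, cultured for 24 h, then VCAM-1 is quantified by ELISA; signal increases and decreases are both fitted relative to DMSO.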

[19] = read-out: TIMP metallopeptidase inhibitor 1 (TIMP1), TIMP1 (gene 7076); assay: BSK_hDFCGF_TIMP1: BioMAP Diversity Plus: hDFCGF Assay for TIMP metallopeptidase inhibitor 1 (TIMP1) Biomarker Activity (AID 2283062); settings: primary human foreskin fibroblasts; actives raise or lower the signal
Outline: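 Fibroblasts from human foreskin are treated with test chemical and harvested at 24 h. TIMP-1 is quantified by ELISA, and gain or loss of signal is scored against DMSO.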

Measured: AC50

E-selectin (Homo sapiens), sequence (P16581 whole entry, looked up): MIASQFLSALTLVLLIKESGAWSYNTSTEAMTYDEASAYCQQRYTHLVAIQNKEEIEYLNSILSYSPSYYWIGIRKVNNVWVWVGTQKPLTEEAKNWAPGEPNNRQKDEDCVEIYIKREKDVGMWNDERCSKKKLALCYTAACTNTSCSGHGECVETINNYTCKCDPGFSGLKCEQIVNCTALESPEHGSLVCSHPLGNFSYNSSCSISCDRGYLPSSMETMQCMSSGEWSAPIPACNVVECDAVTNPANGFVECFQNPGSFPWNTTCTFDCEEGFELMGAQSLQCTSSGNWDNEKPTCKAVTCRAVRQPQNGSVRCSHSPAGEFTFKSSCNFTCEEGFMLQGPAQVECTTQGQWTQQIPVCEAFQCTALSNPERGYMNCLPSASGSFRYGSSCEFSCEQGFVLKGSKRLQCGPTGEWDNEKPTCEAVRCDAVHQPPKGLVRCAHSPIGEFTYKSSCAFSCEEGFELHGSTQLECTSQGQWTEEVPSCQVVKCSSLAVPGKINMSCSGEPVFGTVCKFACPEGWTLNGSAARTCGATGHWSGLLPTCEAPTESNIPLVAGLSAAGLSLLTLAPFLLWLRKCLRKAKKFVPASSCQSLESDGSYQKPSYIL

Oc1ccc2ccccc2c1N=Nc1ccccc1
active: [4] 855 nM | [9] 3.97 µM | [10] 6.33 µM | [12] 3.97 µM
not listed: [17] | [18] | [19]
inactive: all other assays above

CNCc1cc(F)ccc1Oc1ccc(Cl)c(Cl)c1
active: [13] 30.5 µM | CD40, CD40 (gene 958) 15 µM | [15] 15.7 µM | [16] 30 µM
not listed: [18] | [19]
inactive: all other assays above

COCCOC[C@H](CC1(C(=O)NC2CCC(C(=O)O)CC2)CCCC1)C(=O)Oc1ccc2c(c1)CCC2 (stereo partly drawn)
not listed: [7] | [9] | [19]
inactive: all other assays above

NCC1(Cc2noc(=O)[nH]2)CCCCC1
not listed: [2] | [7]
inactive: all other assays above

O=C(O)CCCCC(=O)O
not listed: [2] | [7] | [9]
inactive: all other assays above

O=c1[nH]cc(F)c(=O)[nH]1
active: CD40, CD40 (gene 958) 20.4 µM
not listed: [7] | [17] | [19]
inactive: all other assays above

CN1CCCC1=O
not listed: [2]
inactive: all other assays above

Reference: PubChem BioAssay (EPA / NIEHS)
